Screening data (PubChem)
The list is not random: actives were taken first. Their share in the collection is about 2.1%.
FUS yeast rescue: rescues growth of FUS-expressing yeast. S. cerevisiae FUS-expressing, growth rescue, OD600, 24 h. Potency, µM (doses to about 76.6 µM), most hits filed as activators. 390,000 tested, 0.24% active;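 also: plate controls were DMSO vehicle for no effect and reference control for full effect; nearly all actives have a fitted effect of over 55% in size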
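S. cerevisiae expressing FUS from galactose induction served as the toxicity model. Growth after 24hr at 30C, read as absorbance at 600 nm, indicates suppression of toxicity; compounds dosed at several concentrations.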
Abeta rescue: restores growth of yeast expressing A-beta42 peptide. AID 1347071. yeast expressing A-beta42, growth rescue, OD600, 48 h; response scale: 0% DMSO, 100% iron-clioquinol control. 410,000 tested, 0.063% active. Potency, µM (series often up to 46.1 µM), hits mostly activators; also: nearly all actives have a fitted effect of over 55% in size
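Growth rescue measured by 600 nm absorbance after 48 h yeast culture at 30 C with compound. Values normalized between DMSO and an equimolar ferric chloride plus clioquinol control.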
aSyn rescue: alpha-synuclein toxicity inhibition in yeast; Potency, µM (series often up to 46.1 µM), for the others: top-dose growth rescue (activation), most hits filed as activators; 370,000 tested, 0.14% active; Yeast expressing alpha-synuclein, growth rescue, BacTiter-Glo, 24 h; also: % of control where 0% means no effect; nearly all actives have a fitted effect of over 65% in size
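Galactose-induced alpha-syn yeast (OD600=0.02, raffinose-pregrown) + pinned cpd, 24 hr, 30 deg C; growth by BacTiter-Glo luminescence. Growth restoration scores as activation.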
TDP-43 yeast inh: inhibitors of TDP-43 toxicity in yeast; AID 652104; TDP-43 expressing yeast growth rescue, BacTiter-Glo, 24 h; Potency, µM (series often up to 46.1 µM), without a hit: at the highest dose growth rescue (activation), actives largely listed as activators; 410,000 tested, 1.8% active; also: % of control where 0% means no effect; nearly all actives have a fitted effect of over 50% in size
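In this qHTS, compounds that restore growth of yeast expressing TDP-43 appear as activators. Cells (OD600=0.02, galactose medium, raffinose-pregrown) are incubated with compound 24 hr at 30 deg C and growth is quantified by BacTiter-Glo.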
An asterisk follows results filed as active; i = inactive; ? = inconclusive; / = not tested or not shown; [ ] = another dose, or the depositor's remark. Calls follow the shape of the dose curve; as a rule, active = well fitted curve in the direction sought with a large enough effect; inconclusive = small, poorly fitted or top-dose-only effect, or another doubt; inactive = no such curve, though single readings can be large; an effect the other way counts as inactive or inconclusive. Potency is read from the fitted curve at half-maximal effect.

SMILES	FUS yeast rescue	Abeta rescue	aSyn rescue	TDP-43 yeast inh
O=C(NC(=S)Nc1cccc(C(F)(F)F)c1)c1ccc2nonc2c1	i	i	-19%	11µM*
CC(OC(=O)c1ccc(NS(=O)(=O)c2cccs2)cc1)C(=O)N(C)C1CCCCC1 (stereo not drawn)	32µM*	i	-3%	-6%
COc1ccc2c(c1)c1nnc(SCC(=O)N3C(C)CCCC3C)nc1n2C (stereo not drawn)	i	i	8%	14µM*
COc1ccc(OC)c(-c2noc(N3CCN(c4ccc(Cl)cc4)CC3)n2)c1	i	i	/	11µM*
Cc1cccc2sc(N3CCN(C(=O)CS(=O)(=O)c4ccc(F)cc4)CC3)nc12	i	i	/	13µM*
CN(C1=C(N2CCOCC2)C(=O)c2ccccc2C1=O)c1ccccc1	/	i	-33%	11µM*
O=Cc1cccc(OCc2cccc3ccccc23)c1	i	i	-1%	14µM*
CCOc1cc(/C=C2/C(=O)ON=C2C)ccc1O	i	?	4%	18µM*
COc1ccccc1NC(=O)c1ccc(-c2nn(C)c(=O)c3ccccc23)cc1	i	i	16%	16%
CCC(C)[C@H](NC(=O)[C@H](Cc1ccccc1)NC(=O)OC(C)(C)C)C(=O)NCc1ccccc1Br (stereo partly drawn)	i	/	/	/
COc1cc(O)ccc1-c1nc2ccc(Br)cn2c1Nc1ccccc1C	i	i	/	18%
Cc1ccc(OCC(=O)NCCCNC(=O)c2cnccn2)cc1C	i	i	0%	-14%
O=C(c1ccccc1)N1c2ncnn2C2(CCCCC2)[C@@H]2CCCC[C@@H]21	i	i	/	35µM*
COc1cc2c(cc1OC)CN(C1CC(=O)N(c3c(C)cccc3C)C1=O)CC2 (stereo not drawn)	i	i	10%	14µM*
Cc1nc2ccc(NS(=O)(=O)c3c(F)cc(F)cc3Br)cc2s1	i	i	?	16µM*
Cc1ccc(C)c(N2CCN(C(=O)C3CCN(C(=O)c4cc5sccc5n4C)CC3)CC2)c1	?	i	/	13µM*
CCN(Cc1ccccc1)C(=O)Cn1c(=O)oc2cc(S(=O)(=O)N3CCCCCC3)ccc21	i	i	/	4%
COc1ccccc1-c1nc2c(c(SCC(=O)Nc3ccccc3F)n1)Cc1c(CO)cnc(C)c1O2	i	i	/	16%
CC1CCN(c2nc(-c3ccncc3)nc3ccccc23)CC1	i	i	?	13µM*
COc1ccc(OC(C)C(=O)N(C)Cc2nc(-c3ccccc3)no2)cc1 (stereo not drawn)	i	i	1%	?
COc1cccc(C(C)NC(=S)NCc2ccc(Cl)cc2)c1 (stereo not drawn)	i	i	-1%	10%
COc1ccc2nc(C)cc(Sc3nc4ccccc4s3)c2c1	i	i	13%	25µM*
Nc1nc(-c2cc(Cl)cc(Cl)c2OC(F)F)cs1	i	i	2%	16µM*
O=C(CSc1nc(=O)n(Cc2ccncc2)c2c1CCC2)Nc1ccc(F)cc1F	i	i	/	5%
CCN(Cc1ccccc1)C(=O)c1cc2c(s1)-c1c(C)cccc1OC2	i	i	/	-18%
SMILES	FUS yeast rescue	Abeta rescue	aSyn rescue	TDP-43 yeast inh
N/C(=N\OC(=O)CCCOc1ccccc1)c1ccncc1	i	i	9%	-3%
Cc1cccc(Nc2n[nH]c(=S)s2)c1C	i	i	-31%	29%
Cc1ccc2occ(CC(=O)Nc3ccc(S(=O)(=O)N4CCCC(C)C4)cc3)c2c1 (stereo not drawn)	?	i	/	13%
COc1ccccc1N1CCN(C(=O)C2CCN(S(=O)(=O)c3cnc[nH]3)CC2)CC1	i	i	/	0%
COc1cccc(NC(C)C(=O)Nc2cc([N+](=O)[O-])ccc2Cl)c1 (stereo not drawn)	i	i	10%	11µM*
Cc1ccc(-c2c3c(nc4sc(C(N)=O)c(N)c24)CCCC3)o1	/	i	20%	2%
CNC(=O)c1c(NC(=O)/C=C/c2ccccc2)sc2c1CCC2	i	i	-30%	18µM*
CC(C)(C)S(=O)N1Cc2cc(C(=O)NCc3ccc(Oc4ccccc4)cc3)nc(-c3cccc(-c4cc5ccccc5o4)c3)c2[C@H]1CCO (stereo partly drawn)	?	i	-27%	28%
O=C(Cn1ncc2c1-c1ccccc1OC2)N1CCN(c2ccccc2F)CC1	i	i	/	23%
Cc1ccc(O)c(NC(=O)CCS(=O)(=O)c2nc(-c3cccs3)cc(C(F)(F)F)n2)c1	i	i	/	11µM*
CCOC(=O)C(=Cc1cc(=O)c(OC)co1)C(=O)OCC	i	i	8%	13µM*
CC(O)(c1cccc(F)c1)c1nc(-c2cccc(C#N)c2)cs1 (stereo not drawn)	i	i	10%	35µM*
COc1ccc(/C=C(/C(=O)Nc2ccccc2C(=O)NC(C)C)c2ccccc2)cc1	i	i	-13%	20µM*
C#CCNC(=O)C[C@H]1C[C@@]2(C(=O)OC)C(=C[C@H](C(C)(C)C)O[C@@H]2C)N(Cc2ccc(Cl)cc2Cl)C1=O	18µM*	/	/	/
Cc1cc(C)cc(NC(=O)NCc2noc3ccccc23)c1	i	i	/	13%
O=C(c1ccc(-c2cc(Cl)ccc2Cl)o1)N1CCOCC1	i	i	-4%	?
C/C(=C\C(=S)Nc1ccccc1)Nc1ccccc1	i	i	-2%	13µM*
COc1ccc(N/N=C(/C(C)=O)N2CCCc3ccccc32)cc1	i	i	-3%	20µM*
O=C(Cn1nc(Cl)nc1Cl)c1ccc2c(c1)OCCO2	?	i	-5%	11µM*
COc1ccccc1NC(=O)Cn1nc(-c2ccc(Cl)cc2)c2ccccc2c1=O	i	i	15%	28%
CCNc1nc(NC(C)C)nc(SCCOC(=O)c2ccccc2)n1	i	i	-16%	13µM*
O=C(CC1(O)C(=O)N(CCc2ccccc2)c2ccc(Br)cc21)c1ccccc1 (stereo not drawn)	i	i	-13%	32µM*
C[C@H](NC(=O)c1ccco1)C(=O)Nc1nc(-c2ccccn2)cs1	/	i	-3%	16%
CCOC(=O)C1=C(O)c2ccccc2C(=O)/C1=C\c1ccc(C)cc1	/	i	-76%	3.2µM*
COc1ccccc1N1CCN(C2CC(=O)N(c3cccc(Br)c3)C2=O)CC1 (stereo not drawn)	i	i	-70%	27%
CCCC(=O)N1CCC1(C)C(=O)Nc1ccc(-n2cccc2)cc1 (stereo not drawn)	i	i	3%	20µM*
COC(=O)c1ccc(NCc2c(O)ccc(O)c2Br)cc1Cl	/	i	-21%	20µM*
